The record followed here is PubChem BioAssay AID1508600 (Functional Genomics Laboratory (NCATS/FGL), 2020).

The whole screen tested about 53,000 sequences, of which about 3,700 (7%) were called active. The sample as a whole holds a higher share of actives than the screen did. Unmarked numbers belong to inactive results.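 Rule for the calls: active = gene knockdowns whose robust z-score for IL-1 alpha signal is at least 2 or at most -2, so actives lie on both sides; inactive = the rest.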

The test is described as follows: Components of the Cytosolic LPS Sensing Pathway: Gene Identification via Genome-wide siRNA Screen.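 Note: robust z of the log signal after scaling to non-targeting control siRNA wells of the plate.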 To be noted: RAW264.7 macrophages, IL-1a HTRF, actives lie on both sides, screened at 100 nM (by protocol), cells primed 5 h with Pam3CSK4 first. The procedure, abridged:
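Supernatant IL-1a by HTRF from RAW264.7 cells primed with Pam3CSK4 (5 hours) and transfected with LipidA (24 hour) after 48h siRNA knockdown at 100 nM; cell viability checked with CellTiter-Glo.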
(In general: Time-resolved FRET reads energy transfer from a long-lived donor to a nearby acceptor.)
GGAAAAGACAUCAGAUGAATT against Mrpl1: the z-score is 0.233. Take GGGAGUGCCUGGGUUUGUATT against Dusp28: the z-score was 3.19 (active). For GGAUCAAGGAGCAAGUGGUTT against B4galnt1 the value was -1.7; for GGAAACCAACUUCAGCCUGTT against Gfra1, -0.0125; for GCCCUUAUUAAACCAUUUGTT against Usp9x, -0.641. Next, GGACAGUGUGUUUUCUUGUTT against Ankle1: 0.551; GGAUGUGGUUCAGAAGGCCTT against Stab1: -0.29; GGCUUGUACUACCAUGACATT against Rasgef1b: -2.76 (active). On to GGGAGGUGCAGAUAGGAUUTT against Csrp1, for which the z-score was 0.912. For the sequence CCUACAAACCAGAAGAGGUTT against Akr1c19, the z-score was 0.285.

As for GGAGAUGAAGAAGAUAUUGTT against Smoc2, the z-score is -0.764. For GGUUCAGAAUUUAACCUUATT against Phc3 the value was 3 (active).

As to GGAGAUUGGUGUUAGUAACTT against Sp7, the z-score was -0.198. On to GCCAGUCAUUCAGUAAAGUTT against Mysm1, for which the z-score was -1.15. Next, GCUGGAAAAGUGCUGUGGGTT against Sult1c1: -0.494; GGAGUUCAGCAACCUGUUGTT against Tmem97: -2.08 (active); CCUCCCAGUACACUUGAAATT against Cox7a1: 0.0752. For GGAUACAGAAGGUUUUCUUTT against Abcd4 the value was -0.137. Next, GGAGGUGAACCAUAGAGAGTT against Csrnp2: 1.12; GGUGCCUUUCUGCUUUUGATT against Spink12: 1.87; GGUCAUAGCUGGAUUCCUUTT against Olfr1453: -1.47. For the sequence AAAAGCUUCACCUAACUAUTT against Ascc1, the z-score was 1.73. For GGUCUUCUCCGAGUACUUUTT against Ap1m1 the value was 4.38 (active).

Take GGUGUCUGAUUCUAACAUATT against Catsper4: the z-score was 0.589. Next, GGAGAAUUGUUUUUACCAGTT against Bbox1: 0.13; GGAAGAAGAUAAAGAGCGGTT against Nrgn: -0.708; GCUCUUGACACUAGAGAUUTT against Ap1s3: 0.0373.

With GUCACUCUUUUUUAUGGAATT against Olfr485, the z-score is -1.48. For GCUGCAUCUAAAGCCUUAATT against Olfr661 the value was 1.41.
